Compound activity (PubChem)
aSyn 5UTR act – Activators via SNCA 5'UTR binding, MLPCN; alpha-synuclein 5'UTR reporter, activators screen; activity score, % (tested at 7.5 µM), hits read low; hit rate 7.1% among 300,000; in the data active = activity score below about -60%
Of the large screens only hits and unclear results are named; the others gave an inactive call. Only a sample is shown.

CCOc1cc2c3c(c1)C(C)=CC(C)(C)N3C(=O)C2=O	aSyn 5UTR act -74
Cc1cc(C(=O)CS(=O)(=O)c2ccccc2)cc(C)c1O	aSyn 5UTR act -85
COc1ccc(/C=N/Nc2nncc3ccccc23)c(OC)c1	aSyn 5UTR act -159
CC(=O)COc1ccc2c(c1C)O/C(=C\c1ccco1)C2=O	aSyn 5UTR act -212.7
CCSc1nnc(NC(=O)c2cc3c(s2)CCCC3)s1	aSyn 5UTR act -187
CC(=O)c1sc(N/N=C2\CC3CC2C(C)C3(C)C)nc1C (stereo not drawn)	aSyn 5UTR act -100.6
COc1ccc(N2C(=S)N(C(=O)c3ccccc3)C(=Nc3ccccc3)C2=Nc2ccccc2)cc1	aSyn 5UTR act -120.0
Cc1ccc(/C=N/Nc2nc(C(C)(C)C)cs2)o1	aSyn 5UTR act -123
CCCc1ccc2oc(C(=O)N3CCC(O)CC3)c(C)c2c1	aSyn 5UTR act -89.2
COc1ccccc1N1CCN(/N=C/c2ccc([N+](=O)[O-])cc2)CC1	aSyn 5UTR act -159
COc1ccc(NC(=O)C(=S)N2CCCC2)cc1	aSyn 5UTR act -63.2
CN=c1sc(C(=O)Nc2cccc(Cl)c2)cc(=O)n1C	aSyn 5UTR act -140
COc1ccccc1NC(CC(=O)c1ccccc1)C(=O)OCC(=O)c1ccc(C)c(C)c1 (stereo not drawn)	aSyn 5UTR act -127.2
COc1cccc(C(=O)O/N=C(\N)c2ccc(C)cc2)c1	aSyn 5UTR act -211.2
COC(=O)c1ccn(Cc2ccccc2Cl)n1	aSyn 5UTR act -105.9
CC(C)(C)C(=O)Nc1ccc(-c2csnn2)cc1	aSyn 5UTR act -74
OC(COc1ccc2cc(Br)ccc2c1)CN1CCCC1 (stereo not drawn)	aSyn 5UTR act -97
Cc1c(C(=O)NCc2ccccn2)oc2ccc(Br)cc12	aSyn 5UTR act -131
OC(CNCCc1ccccc1)COc1ccc(OCC(O)CNCCc2ccccc2)cc1 (stereo not drawn)	none
CCN(CC)c1ccc2cc(NC(=O)CCC(=O)O)c(=O)oc2c1	none
COc1cc2ccccc2cc1C(=O)Nc1ccccc1Cl	aSyn 5UTR act -138.7
Cc1ccc2[nH]c3c(N4CCOCC4)ncnc3c2c1	aSyn 5UTR act -71.6
COc1ccc(-n2cnc3cc(NCc4cccs4)ccc32)cc1	aSyn 5UTR act -69.4
CC(C)COC(=O)/C(C#N)=C/c1cn(Cc2ccccc2)c2ccccc12	none
CC(=O)c1cccc(OCc2cc(C(=O)N3C[C@@H](C)O[C@@H](C)C3)no2)c1	aSyn 5UTR act -75.3
CCCc1cc(C(=O)Nc2ccc(OC)cc2[N+](=O)[O-])cs1	aSyn 5UTR act -100.4
O=C(COc1ccc2ccccc2c1Br)Nc1ncn[nH]1	aSyn 5UTR act -67.9
CCOc1ccc2nc(NC(=O)c3cnc(C)cn3)sc2c1	aSyn 5UTR act -68.5
N/C(=N\c1nc2ccccc2o1)NC(=O)c1ccccc1F	aSyn 5UTR act -198
NS(=O)(=O)c1ccc(CNc2ccc3ccccc3n2)cc1	aSyn 5UTR act -120.1
O=C(c1ccc(CS(=O)Cc2ccccc2Cl)o1)N1CCN(C2CCCCC2)CC1 (stereo not drawn)	aSyn 5UTR act -74
CCC(Sc1nnnn1C)C(=O)Nc1ccc(C(C)=O)cc1 (stereo not drawn)	aSyn 5UTR act -73
COc1ccc(CNc2nc(Cl)c(C#N)s2)cc1	aSyn 5UTR act -94.7
O=c1c2ccccc2cnn1-c1nc2ccccc2[nH]1	none
Fc1ccccc1-c1csc(-c2cccnc2)n1	aSyn 5UTR act -105
CCOC(=O)N1CCN(/C=C(\C#N)c2nc3ccccc3s2)CC1	aSyn 5UTR act -94
CS(=O)(=O)Nc1ccc(OCc2ccccc2)cc1	aSyn 5UTR act -167.9
COC(=O)c1ccc(/C=C/C(=O)c2cccc(OC)c2)cc1	aSyn 5UTR act -71
COc1ccc(N2CCN(c3nc4ccccn4c(=O)c3C=O)CC2)cc1	aSyn 5UTR act -67.7
CC1CCC2(CC1)NC(=O)N(NC(=O)CCl)C2=O (stereo not drawn)	aSyn 5UTR act -77
Cc1ccc(OC(=O)c2ccc(S(=O)(=O)N(C)C)cc2)c(-n2nc3ccccc3n2)c1	aSyn 5UTR act -194.8
Nc1c(C(=O)c2ccccc2)oc2ccc(Br)cc12	aSyn 5UTR act -255.8
O=C(CCc1nnc(-c2ccsc2)o1)N1CCc2c(Cl)cccc2C1	aSyn 5UTR act -65
CN(C)/C=C/C(=O)c1ccc(-n2cccc2)cc1	aSyn 5UTR act -88.2
Oc1c(C=NCc2ccccc2)sc2ccccc12	aSyn 5UTR act -103.4
N#Cc1cc2c(nc1SCC(=O)Nc1sc3c(c1C#N)CCC3)CCCC2	aSyn 5UTR act -239.9
O=C(COc1ccc2c(c1)CCC2)N1CCc2ccccc21	aSyn 5UTR act -123
Cc1c(C(=O)Nc2cccnc2)oc2ccc(Br)cc12	aSyn 5UTR act -246.2
N#C/C(=C\c1ccccc1)c1ccccn1	aSyn 5UTR act -100.4
Cc1ccc(C(=O)Nc2ccc(Nc3ccccc3)cc2)cc1C	aSyn 5UTR act -62.2
CCOC(=O)C1=C(c2ccccc2)O/C(=C(/C#N)C(F)(F)F)S1	aSyn 5UTR act -63.5
Nc1ncc(Br)cc1N=Cc1ccccc1	aSyn 5UTR act -197.2
CCS(=O)(=O)N1CCCC(c2nc(-c3cccc(OC)c3)no2)C1 (stereo not drawn)	aSyn 5UTR act -102.3
C/C(=N/NC(=O)c1ccoc1C)c1ccc(N2CCOCC2)cc1	aSyn 5UTR act -131.0
Cc1nc(NCc2ccccc2)sc1C(=O)Nc1ccccc1	aSyn 5UTR act -148
